Where “and” joins values, the source holds several entries; their conditions need not be identical. Equal values may be shown once. Calls of active or inactive are those of the source. How the source made its calls: active means hit-call score of the fitted dose curve at least 0.9, where 1 is the maximum; inactive means score below 0.9.

The nature of the experiment: CCTE_Shafer_MEA_acute_burst_percentage_mean: CCTE's Neural Acute Assay for Percentage of Spikes in a Burst, Shafer Lab (AID 2284017).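 On AC50: curve fitted for loss of signal so potency reflects decreased burst percentage.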 As to the method: CCTE_Shafer_MEA_acute assay is conducted using Axion Biosystems 48 well microelectrode array (MEA) plates and Maestro recording system. Each well of the MEA plate contains a grid of 16 microelectrodes embedded in the culture surface. Electrically active cells, such as neurons, can be cultured over the electrodes, and electrical activity in these cells can be recorded extracellularly. The spontaneous firing of neurons is captured from each electrode on a microsecond timescale providing both temporally and spatially precise data. […] The CCTE_Shafer_MEA_acute assay uses primary cultures of rat cortical neurons. As these cultures mature over time, neural networks develop functional activity and form cohesive networks in which electrical activity can be highly coordinated. Baseline 40-minute recordings are made on days post-plating 13 or 15, followed by a secondary 40-minute recording after chemical exposure.CCTE_Shafer_MEA_acute_burst_percentage_mean is a component of the CCTE_Shafer_MEA_acute assay. It measures the percentage of spikes (action potential firing) in a single-electrode burst (temporally-clustered groups of spikes) as the number of spikes in bursts divided by the total number of spikes during a recording in a microelectrode array (MEA) using Axion Biosystems Maestro 768 channel amplifier with the AxIS adaptive spike detector. The average of the burst percentages across electrodes is calculated to report a well-level value. The recordings before and after chemical treatment are used to calculate a percent change in the mean burst percentage in each well.Data from the assay component CCTE_Shafer_MEA_acute_burst_percentage_mean was analyzed into 1 assay endpoint. This assay endpoint, CCTE_Shafer_MEA_acute_burst_percentage_mean, was analyzed in the negative analysis fitting direction relative to DMSO as the negative control and baseline of activity. Using a type of functional reporter, gain or loss-of-signal activity can be used to understand electrical activity.
Spontaneous activity in the cortical cultures was recorded using an Axion Biosystems Maestro 768 channel amplifier and Axion Integrated Studios (AxIS) v1.8 (or later) software. The amplifier recorded from all channels simultaneously (gain = 1200 x; sampling rate = 12.5 kHz/channel): raw signals were filtered with a Butterworth band-pass filter (300-5000 Hz), which filters out slower local field potentials leaving only fast potentials, i.e., "spikes", arising from extracellular currents associated with action potentials (Pine 2006; Wheeler and Nam 2011). On-line spike detection of filtered signals was conducted with the AxIS adaptive spike detector, using a threshold of 8x the root mean squared (rms) noise on each channel. Any electrodes with rms noise levels greater than 5 uV were grounded (e.g., no data were recorded). Once grounded, an electrode was grounded for the duration of the experiment. All recordings were conducted at 37 C. Wells were deemed usable if on the day of the exposure >/= 10 electrodes were active (defined as >/= 5 spikes/min). On DIV 13 or 15, a minimum of three wells from one cortical culture preparation were treated with each compound (0.03-40 uM). Prior to recording baseline activity, each mwMEA plate was placed in the Maestro at 37 C and allowed to sit for 20 min while firing rates stabilized. Baseline activity (40 min) was recorded before the addition of each compound. An additional 40 min of spontaneous activity was recorded in the presence of each compound. Changes in network parameters relative to baseline were assessed following compound treatment.
Consider `CCCCCCCCCc1ccc(O)cc1`, for which the AC50 (as a rule, the concentration giving half of the maximal activity seen) was 22.5 µM (active).
On to `CC(C)C(=O)OCC(C)(C)C(OC(=O)C(C)C)C(C)C` (stereo unspecified), for which the outcome was inactive.
Still for that read-out and setting: next, `O=C(N[C@H]1CN2CCC1CC2)c1cc2ccoc2cn1`: “inactive”.
Turning to `ClC1=C(Cl)[C@]2(Cl)[C@@H]3[C@@H](Cl)[C@H]4O[C@H]4[C@@H]3C1(Cl)C2(Cl)Cl`, the AC50 is 0.0303 µM (active).
Same read-out and setting: with `ClC1=C(Cl)[C@]2(Cl)[C@@H]3[C@H]4C[C@H]([C@@H]5O[C@H]45)[C@@H]3[C@@]1(Cl)C2(Cl)Cl` the figure was 0.0239 µM (active).
Take `CCC(C)(c1ccc(O)cc1)c1ccc(O)cc1`: the outcome was inactive.
For the compound `CCCCCCCCCC[N+](C)(C)CCCCCCCCCC`, the AC50 is 8.11 µM (active).
In the case of `CCC(C)(CC)c1cc(NC(=O)c2c(OC)cccc2OC)on1`, the compound was called inactive.
`Clc1ccc(C(Cl)(Cl)Cl)cc1`: the result was inactive.
With `Nc1ccc(-c2ccc(N)cc2)cc1`, the outcome was inactive.
Consider `ClC(Cl)=C(c1ccc(Cl)cc1)c1ccc(Cl)cc1`, for which the concentration at half-maximal activity (AC50) was 33.2 µM (active).
For the compound `c1ccc(-c2ccccc2)cc1`, the AC50 was 33.1 µM (active).
For `C=CC(N)=O`, the outcome was inactive.
Take `CO/C=C(/C(=O)OC)c1ccccc1COc1cccc(C(F)(F)F)n1`: the AC50 is 5.12 µM (active).
For `CCC(C)c1cc([N+](=O)[O-])cc([N+](=O)[O-])c1O` (stereo unspecified), the result was inactive.
For `CC(c1ccc(O)cc1)(c1ccc(O)cc1)c1ccc(O)cc1`, the AC50 is 29.6 µM (active).
Take `O=C(O)C(F)(F)C(F)(F)C(F)(F)C(F)(F)C(F)(F)F`: the result was inactive.
Turning to `ClC1=C(Cl)[C@]2(Cl)[C@@H]3[C@@H]4C[C@@H]([C@H]5O[C@@H]45)[C@@H]3[C@@]1(Cl)C2(Cl)Cl`, the AC50 was 0.0949 µM (active).
As to `CC#Cc1cc(C)nc(Nc2ccccc2)n1`, the AC50 was 6.86 µM (active).
As for `COS(=O)(=O)OC`, the call was inactive.
With `CCCN(CCC)N=O`, the result was inactive.
Regarding `COc1ccc(O)c(C(C)(C)C)c1`, the AC50 was 15 µM (active) and 1.45 µM (active) and 32.8 µM (active).
As for `O=C(NC(=O)c1c(F)cccc1F)Nc1cc(Cl)c(OC(F)(F)C(F)F)c(Cl)c1`, the compound was called inactive.
On to `CCSC(=O)N(CC)C1CCCCC1`, for which the AC50 is 7.15 µM (active).
`CN(C)CCO`: the result was inactive.
As for `Oc1ccc(C(c2ccc(O)cc2)(C(F)(F)F)C(F)(F)F)cc1`, the AC50 was 25.3 µM (active).

For the origin of these results see PubChem BioAssay (EPA / NIEHS).
